IMPase cell inh: IMPase inhibition in cells | CHO-M1 cells, IP1 accumulation, HTRF TR-FRET ratio | P97697 | AID 901 | 120,000 tested, under 10 active | inhibition (IP1 accumulation), % at 46.1 µM; active means well fitted curve in the direction sought with a large enough effect in the signal ratio, not every such curve was filed as active; inconclusive means small, poorly fitted or top-dose-only effect, or a change in a side signal; inactive means no such curve, though single readings can be large or run the other way; the % refers to the signal ratio;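 further: cells stimulated with carbachol in lithium chloride buffer; plate controls were DMSO basal wells for no effect and reference inhibitor wells for full effect; higher means more IMPase inhibition seen as more IP1 and lower FRET ratio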
Target sequence (P97697 whole entry, looked up): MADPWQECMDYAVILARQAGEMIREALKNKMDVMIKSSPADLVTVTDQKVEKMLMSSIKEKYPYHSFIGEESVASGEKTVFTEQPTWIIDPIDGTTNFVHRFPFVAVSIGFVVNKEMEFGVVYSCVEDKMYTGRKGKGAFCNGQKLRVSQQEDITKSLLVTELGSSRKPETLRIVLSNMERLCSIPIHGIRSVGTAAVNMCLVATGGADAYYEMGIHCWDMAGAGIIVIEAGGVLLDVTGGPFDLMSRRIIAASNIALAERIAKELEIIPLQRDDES
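Cellular IMPase inhibition is scored as a rise in cytosolic IP1, detected by competitive TR-FRET between d2-labelled IP1 and a europium anti-IP1 antibody. M1-expressing CHO cells were stimulated with carbachol for 30 min at 37C, with lithium (50 mM LiCl) present in the buffer.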
ALDH1A1 inh: blocks purified human ALDH1A1 activity; P00352; Purified ALDH1A1, NADH fluorescence, propionaldehyde substrate; Potency, µM (top dose mostly 75.3 µM), without a hit: at the highest dose activity, negative = inhibition, actives largely listed as inhibitors; 7.3% of 220,000 active; AID 1030; active means well fitted inhibition curve with a large enough effect, not every such curve was filed as active; inconclusive means small, poorly fitted or top-dose-only effect, or another doubt; inactive means no such curve, though single readings can be large or run the other way;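 further: potency means the concentration at half of the fitted maximal effect; plate controls were no enzyme wells and a reference inhibitor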
Target sequence (P00352 whole entry, looked up): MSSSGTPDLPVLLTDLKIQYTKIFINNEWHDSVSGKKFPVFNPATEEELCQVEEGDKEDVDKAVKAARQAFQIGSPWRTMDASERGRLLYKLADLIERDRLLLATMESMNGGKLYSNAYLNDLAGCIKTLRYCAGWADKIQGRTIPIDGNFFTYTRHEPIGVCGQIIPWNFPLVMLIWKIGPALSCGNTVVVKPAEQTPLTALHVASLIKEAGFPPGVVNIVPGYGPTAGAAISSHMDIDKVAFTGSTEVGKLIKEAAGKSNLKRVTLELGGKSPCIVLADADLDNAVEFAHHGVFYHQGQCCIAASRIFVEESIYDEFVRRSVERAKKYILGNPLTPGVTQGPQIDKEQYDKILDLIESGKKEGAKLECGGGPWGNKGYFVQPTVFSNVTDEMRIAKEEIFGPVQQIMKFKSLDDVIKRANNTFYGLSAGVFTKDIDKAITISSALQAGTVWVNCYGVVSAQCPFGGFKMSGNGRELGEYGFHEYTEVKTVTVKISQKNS
HttQ103 aggreg: reduces HttQ103-GFP aggregates in PC12 cells | Potency, µM (doses to about 46.1 µM), for the others: top-dose activity change, negative = inhibition, most hits filed as inhibitors | PC12 HttQ103-GFP aggregates, Acumen cytometry, 40 h | 1.1% of 220,000 active | AID 1688; further: potency means the concentration at half of the fitted maximal effect; on the % scale 0 is the no-effect control and ±100 the full control effect; nearly all actives have a fitted effect of over 60% in size
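Aggregates are detected as GFP objects 1–25 µm with signal 6 STDEV over background in lysates of induced PC12 cells. These carry Huntingtin exon 1 with 103 glutamines fused to GFP under an ecdysone promoter; compounds titrated.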
HTT cytoprotect: Huntington cell model cytoprotection by ATP luminescence; 0.14% of 230,000 active; Potency, µM (top dose mostly 56.4 µM), inactives show cytoprotection (ATP increase), most hits filed as activators; PC12 HTT-Q103 induced, cytoprotection, ATP luminescence, 40 h; further: potency means the concentration at half of the fitted maximal effect; % of control where 0% means no effect; nearly all actives have a fitted effect of over 45% in size
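Compounds were screened for protection of PC12 cells against cell death after tebufenozide induction (100 nM final) of mutant Huntingtin exon 1 (Q103) fused to GFP.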
HPGD block: HPGD (human) dehydrogenase inhibition. P15428. purified HPGD, NADH fluorescence kinetic, PGE2 substrate. Potency, µM, for the others: top-dose activity change, negative = inhibition, usual class: inhibitors. 4.3% of 150,000 active; active means well fitted inhibition curve with a large enough effect, not every such curve was filed as active; inconclusive means small, poorly fitted or top-dose-only effect, or another doubt; inactive means no such curve, though single readings can be large or run the other way; further: potency means the concentration at half of the fitted maximal effect; on the % scale 0 is the no-effect control and ±100 the full control effect
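20 nM HPGD preincubated 15 min at room temperature with compound in 50 mM Tris-HCl pH 8, 0.01% Tween 20. Started with 1 mM NAD+ and 30 uM prostaglandin E2; NADH fluorescence (360/450 nm) read 5 times over 30-s intervals, last minus first.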
IMPase Li inh: cell-permeable IMPase inhibitors with lithium potentiation | CHO-M1 cells, IP1 TR-FRET (IP-One), carbachol + lithium | Potency, µM (series often up to 59.4 µM), for inactives: top-dose activity, negative = IMPase inhibition, actives largely listed as inhibitors | 0.35% of 210,000 active;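 further: IP1 builds up when IMPase is blocked and the TR-FRET signal falls; potency means the concentration at half of the fitted maximal effect; plate controls were basal vehicle for no effect and high inhibitor control for full effect; nearly all actives have a fitted effect of over 50% in size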
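Readout is a homogeneous TR-FRET IP1 immunoassay (Ex 320, Em 665 and 620), where raised cytosolic IP1 lowers signal. Cells were CHO-M1 treated 30 min at 37C with test compounds plus a little lithium; AC50 values came from Hill-equation fitting.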
Starred values were filed as active, the others as inactive; u = inconclusive; x = not tested or not shown; ! = a repeat was not active; [ ] = another dose, or the depositor's remark. The list is not random: actives were taken first. Their share in the collection is about 9.4%. Unless noted, the call rests on the fitted dose curve; in most records, active means well fitted curve in the direction sought with a large enough effect; inconclusive means small, poorly fitted or top-dose-only effect, or another doubt; inactive means no such curve, though single readings can be large; an effect the other way counts as inactive or inconclusive.

SMILES | IMPase cell inh | ALDH1A1 inh | HttQ103 aggreg | HTT cytoprotect | HPGD block | IMPase Li inh
COc1ccc(CNC(=O)COC(=O)c2cc(-c3ccc(Cl)s3)nc3ccccc23)cc1 | -4 | u | 7% | 16% | u | 10µM*
CC(=O)O[C@@H]1C[C@]2(C)[C@H](C[C@@H](O)[C@H]3[C@@]4(C)CC[C@@H](O)[C@@H](C)[C@@H]4CC[C@@]32C)/C1=C(\CCC=C(C)C)C(=O)O | 11 | x | x | 7%[1.9 µM] | x | x
O=C(/C=N/O)NCc1cccnc1 | 3 | 3% | 9% | -15%[10 µM] | x | x
COc1ncc2nc(C)c(=O)n(C[C@H]3CCCO3)c2n1 | x | 2% | x | 3% | -9% | 4%
COc1ccc(Nc2nc3ccccc3nc2NS(=O)(=O)c2ccc(Cl)cc2)cc1OC | 5 | x | x | x | x | x
O=C(NCc1ccccc1)c1cccc(OCC(=O)N2CCN(C(=O)c3ccco3)CC2)c1 | 2 | 16µM* | 7% | -15%[10 µM] | -4% | 0%[38.3 µM]
O=[N+]([O-])c1cccc(/C=N/n2c(-c3cccnc3)n[nH]c2=S)c1 | x | 10µM* | 29% | x | 20µM* | 0%
CN(C)c1ccc(CN(C(=O)COc2ccc(F)cc2)C2CCS(=O)(=O)C2)cc1 (stereo not drawn) | -1 | u | 5% | -1%[0.074 µM] | -4% | 0%[38.3 µM]
CN(C)c1ccc(NC(=O)c2cn(-c3ccccc3)nc2-c2cccs2)cc1 | 5 | 8.9µM* | 0%[9.22 µM] | 5% | -13% | 9%[38.3 µM]
CC(C)(C)C(=O)[C@H]([C@@H](c1ccccc1)N1CCOCC1)N1CCOCC1 | x | x | x | 19%[10 µM] | x | x
CCN(CC)c1ccc(/C=C/C(=O)C2C(=O)C=C(C)OC2=O)cc1 (stereo not drawn) | x | 18µM* | u | -106% | x | -16%
CC(C)(C)NC(=O)CSc1nc2ccc(NC(=O)CSc3nnc(N)s3)cc2s1 | x | -2% | u | x | 32µM* | -1%
CC(=NC1CCCC1)c1c(C)[nH]n(-c2nc3ccccc3s2)c1=O | 5 | 14µM* | -12% | -78% | -16% | 3%[38.3 µM]
O=C(NNc1ccccc1)C(=O)NNS(=O)(=O)c1ccc(CCCl)cc1 | x | 6.3µM* | -3%[9.22 µM] | 0%[10 µM] | x | x
BrC(=C\c1ccccc1)/C=N/Nc1nc(N2CCOCC2)nc(N2CCOCC2)n1 | x | 0% | 28% | 18%[10 µM] | 16µM* | 9%
O=C(O)CN1C(=O)C2C3CC(C2C1=O)C1C(c2ccccc2)c2sc(=O)[nH]c2SC31 (stereo not drawn) | x | 9% | -6% | 22%[10 µM] | -2% | -2%
Cn1c(C(=O)NCC2CCCO2)cc2c(=O)n3ccccc3nc21 (stereo not drawn) | -5 | u | 0% | 1% | u | 8.9µM*
COc1ccc(C(=O)CN2C(=O)C(C)(C)Oc3ccc(C(=O)N4CCCCCC4)cc32)cc1 | 9 | -9% | 20% | 0%[10 µM] | 8.9µM* | 1%[38.3 µM]
CC(=O)[C@@H]1[C@@H]2C(=O)N(Cc3ccccc3)C(=O)[C@@H]2C2c3ccccc3C=CN21 (stereo partly drawn) | 4 | 20µM* | -2% | -32% | u | 3%[38.3 µM]
O=[N+]([O-])c1ccc(N2CCCCC2)nc1N1CCCCC1 | x | 0.32µM* | -6%[9.22 µM] | -26%[10 µM] | x | x
CC1=C(C(=O)OCc2ccc(C)cc2)C(c2ccccc2C(F)(F)F)CC(=O)N1 (stereo not drawn) | -29 | x | x | x | x | x
CC(CC1C(C#N)=C(N)SC(N)=C1C#N)c1ccccc1 (stereo not drawn) | 3 | 10µM* | u | -18%[10 µM] | 14µM* | -25%[38.3 µM]
COc1cc(/C=C2/CCC/C(=C\c3cc(O)c(OC)c(Cl)c3)C2=O)cc(Cl)c1O | -2 | 14µM* | u | -96% | -25% | 14%[38.3 µM]
O=C(C1CC1)N1CCN(C(c2ccccc2)c2ccccc2)CC1 | 7 | 1.1µM* | 7% | -4% | -6% | 42%[38.3 µM]
O=c1c(-c2ccc(F)c(F)c2)nc2cncnc2n1Cc1ccc(F)cc1 | x | -13% | x | -14% | -14% | 11%
SMILES | IMPase cell inh | ALDH1A1 inh | HttQ103 aggreg | HTT cytoprotect | HPGD block | IMPase Li inh
CN(C)c1ncc2nc(CCc3ccccc3)c(=O)n(-c3ccccc3)c2n1 | x | u | x | -19% | u | 6%
O=C(c1ccco1)N(CCC(c1ccccc1)c1ccco1)Cc1ccco1 (stereo not drawn) | 6 | 3.5µM* | 28% | -11% | 20µM* | -16%[38.3 µM]
CCN1CCC[C@@H]1CNC(=O)c1c(OC)ccc(I)c1O | x | x | x | -5%[1.9 µM] | x | x
CC(/C=C/c1ccco1)=N/NC(=O)CNc1ccccc1C | x | -7% | 24% | u | x | -2%
Cc1cccc(NC(=O)CSc2nnc(N)s2)c1 | -4 | x | x | x | x | x
COc1ccc(S(=O)(=O)Nc2cc(C(=O)NCCCOC(C)C)ccc2N2CCOCC2)cc1 | x | u | 23% | -26% | x | -3%
CC1(C)SC2C(N3C(=O)C(c4ccccc4)NC3(C)C)C(=O)N2C1C(=O)O (stereo not drawn) | x | -5% | 3% | -14% | -20% | 9%
COc1ccc(-c2csc(NC(=O)c3cc(=O)c4ccccc4o3)n2)cc1OC | x | -2% | 3% | -40% | x | 4%
COc1ccc(N/C=C2/CCCCC2=O)cc1 | 8 | 11µM* | 6% | 20µM* | 25µM* | 39%[38.3 µM]
Cc1n[nH]c(=S)c2nn(-c3cccc(Cl)c3)c(C)c12 | -15 | -11% | -1% | -22%[10 µM] | -20% | u
COc1ccccc1-n1nnnc1SCc1cc2c(cc1Br)OCO2 | 8 | 4.5µM* | u | -9% | u | 34%[38.3 µM]
O=C(O)/C=C\C(=O)Nc1cccc(NC(=O)c2ccccc2)c1 | x | u | -5%[9.22 µM] | 24%[10 µM] | x | -2%
O=C(NC1CCCC1)c1nc2c(nnn2Cc2ccccc2Cl)c(=O)[nH]1 | 0 | -2% | -16% | -6%[10 µM] | u | 12%[38.3 µM]
NC(=O)CNC(=O)c1ccc(Cl)cc1 | x | -2% | -7%[9.22 µM] | 11%[10 µM] | x | x
O=C(CSc1ncc(-c2ccccc2)nn1)NCc1ccco1 | -1 | -3% | u | -2% | -24% | 23%[38.3 µM]
CCCC(=O)OC1(C(=O)CO)CCC2C3CCC4=CC(=O)CCC4(C)C3C(O)CC21C (stereo not drawn) | x | 15% | x | -98% | 1% | 14%
Cc1cc(SCCC(=O)O)nc2ccccc12 | u | -13% | 5% | 0% | -21% | 11µM*
COC(=O)c1ccc(CSC(=N)N)o1 | x | 3% | -1%[9.22 µM] | 20%[10 µM] | x | 8%
CCCCC1=CC2=C(c3ccco3)C(=O)C(C)(OC(=O)c3cccs3)C(=O)C2=CO1 (stereo not drawn) | x | -4% | x | -16% | -21% | 24%
COCCn1c(=N)c(C(=O)NCC2CCCO2)cc2c(=O)n3ccccc3nc21 (stereo not drawn) | -8 | x | x | x | x | x
CC(=O)C1=C(S(=O)(=O)c2ccc(C)cc2)CS(=O)(=O)C1 | x | 1.3µM* | 18%[9.22 µM] | -2% | x | 26%

Bioassay records: PubChem BioAssay, National Center for Advancing Translational Sciences (NCATS)
